Out of some 350,000 compounds screened, about 1,300 (0.37%) were called active. The sample as a whole holds a higher share of actives than the screen did. Unmarked numbers belong to inactive results.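 The calls were made as follows: active = mean added fluorescence quench of at least 8% versus neutral control, with both replicates also reaching 8%; inconclusive = only one of the mean or replicate conditions met; inactive = mean below 8% and not both replicates reaching 8%.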
Experiment: F508del CFTR correction, initial screen, CFBE line, single point (AID 720511);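 also: cells transiently co-express mutant CFTR-F508del with the halide-sensitive YFP; corrector assay measuring rescue of mutant channel to the surface after 24 h compound exposure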
Settings: CFBE cells, YFP halide quenching, at 7.58 µM, stronger effect = higher value

**Q.** With `C[C@]12CCC3C(CC[C@H]4[C@H](O)[C@H](O)CC[C@]34C)C1CCC2=O` (stereo not given in full) as the compound, how does the activity (quench increase) read?
**A.** 11.1% (active)

**Q.** For `C[C@]12CCC3C(CC[C@H]4[C@H](O)[C@H](O)CC[C@]34C)C1CC[C@@H]2O` (stereo not given in full), which activity (quench increase) is on record?
**A.** 0.916%

**Q.** Which activity (quench increase) does the source give for `C[C@]12CCC3C(CC[C@H]4C[C@@H](O)CC[C@]34C)C1C[C@@H](O)[C@H]2O` (stereo not given in full) here?
**A.** 1.25%

**Q.** With `COC(=O)C1=C(c2ccc(OCc3ccccc3)cc2)C[C@@H]2CC[C@H]1N2C(=O)NCc1ccc(Cl)cc1` as the compound, how does the activity (quench increase) read?
**A.** 4.11%

**Q.** With `C/C=C/c1ccc(C2[C@@H]3CN(Cc4cncnc4)C[C@H]2N3)cc1` (stereo not given in full) as the compound, how does the activity (quench increase) read?
**A.** 2.42% [% fluorescence drop versus neutral controls, stimulated with forskolin plus potentiator P3]
